PubChem BioAssay
Activity calls are given as the source filed them.

Experiments:
[1] = test system: PRMT1 (protein arginine N-methyltransferase 1); assay: PRMT1 binders on small-molecule microarrays, primary screen, biochemical, small-molecule microarray, 635 nm fluorescence (AID 1088); settings: small-molecule microarray binding, higher = more signal;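 also: binding of Prmt1 protein to compounds spotted on small-molecule microarray slides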
[2] = yeast growth modulation, basal conditions, primary screen, YJM789 clinical isolate, OD600, 24 h (AID 1089);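 also: growth of clinical yeast isolate S. cerevisiae YJM 789 seeded 1000 cells per well; test concentration not given here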; settings: S. cerevisiae YJM789 growth, higher = more signal, called active from +8 up or from −8 down
[3] = fission yeast growth modulation, primary screen, strain 972, OD600, 24 h, no modulator (AID 1090);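 also: basal condition with compound alone and no growth modifier present; test concentration not given here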; settings: S. pombe 972 growth, higher = more signal, called active from +8 up or from −8 down
[4] = S. cerevisiae growth modulation with rapamycin, primary screen, strain BY4716, OD600, 96 h (AID 1091); settings: higher = more signal, called active from +8 up or from −8 down; also: test concentration not given here
[5] = target: Torsin-1A-interacting protein 2 (Homo sapiens) (UniProt Q8NFQ8); assay: LULL1 binders on small-molecule microarray, primary screen, cell lysate, human LULL1 lysate, 635/667 nm fluorescence (AID 1092); settings: hLULL1 lysate binding, 635 nm fluorescence, higher = more signal;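 also: probe is lysate of COS7 cells overexpressing human LULL1; score merges per-feature 667 nm fluorescence with signal-to-noise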
Chain of Torsin-1A-interacting protein 2 (Homo sapiens) (Q8NFQ8 whole entry, looked up): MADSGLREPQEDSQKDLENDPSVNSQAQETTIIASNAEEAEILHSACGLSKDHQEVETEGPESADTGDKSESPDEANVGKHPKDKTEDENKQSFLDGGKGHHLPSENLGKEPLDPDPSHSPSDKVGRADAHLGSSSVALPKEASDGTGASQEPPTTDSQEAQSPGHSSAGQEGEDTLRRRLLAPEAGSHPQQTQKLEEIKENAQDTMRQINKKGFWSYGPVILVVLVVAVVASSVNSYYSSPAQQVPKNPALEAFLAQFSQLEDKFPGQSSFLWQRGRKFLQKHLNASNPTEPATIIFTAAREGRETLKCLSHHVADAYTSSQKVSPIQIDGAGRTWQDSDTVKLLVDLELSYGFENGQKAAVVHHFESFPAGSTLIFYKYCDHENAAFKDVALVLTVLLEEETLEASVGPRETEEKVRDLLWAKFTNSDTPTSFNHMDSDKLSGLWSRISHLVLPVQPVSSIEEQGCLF

[6] = E. coli growth modulation, two-sided OD650, primary screen, E. coli filamentation project, strain DRC41, 24 h (AID 1093); settings: OD650, 24 h, higher = more signal, called active from +8 up or from −8 down;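 also: MC1000 strain lacking acrAB efflux and sulA so SOS filamentation is blocked; test concentration not given here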
[7] = small-molecule microarray binders of probe aLefty2, primary screen, biochemical, biotinylated probe, 635/667 nm fluorescence (AID 1094); settings: higher = more signal;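 also: score merges spot fluorescence near 667 nm with spot signal-to-noise ratio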
[8] = test system: Noggin (protein binding on small-molecule microarray); assay: Noggin binders on small-molecule microarray, primary screen, biochemical, 635/667 nm fluorescence (AID 1095); settings: 635 nm fluorescence, higher = more signal;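 also: score merges 667 nm feature fluorescence with signal to noise over triplicate slides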
[9] = target: Neurogenic locus notch homolog protein 3 (Homo sapiens) (UniProt Q9UM47); assay: NOTCH3 binders on small-molecule microarray, primary screen, biochemical, 635/667 nm fluorescence (AID 1096); settings: NOTCH3 binding, 635 nm fluorescence, higher = more signal
Chain of Neurogenic locus notch homolog protein 3 (Homo sapiens) (Q9UM47 whole entry, looked up): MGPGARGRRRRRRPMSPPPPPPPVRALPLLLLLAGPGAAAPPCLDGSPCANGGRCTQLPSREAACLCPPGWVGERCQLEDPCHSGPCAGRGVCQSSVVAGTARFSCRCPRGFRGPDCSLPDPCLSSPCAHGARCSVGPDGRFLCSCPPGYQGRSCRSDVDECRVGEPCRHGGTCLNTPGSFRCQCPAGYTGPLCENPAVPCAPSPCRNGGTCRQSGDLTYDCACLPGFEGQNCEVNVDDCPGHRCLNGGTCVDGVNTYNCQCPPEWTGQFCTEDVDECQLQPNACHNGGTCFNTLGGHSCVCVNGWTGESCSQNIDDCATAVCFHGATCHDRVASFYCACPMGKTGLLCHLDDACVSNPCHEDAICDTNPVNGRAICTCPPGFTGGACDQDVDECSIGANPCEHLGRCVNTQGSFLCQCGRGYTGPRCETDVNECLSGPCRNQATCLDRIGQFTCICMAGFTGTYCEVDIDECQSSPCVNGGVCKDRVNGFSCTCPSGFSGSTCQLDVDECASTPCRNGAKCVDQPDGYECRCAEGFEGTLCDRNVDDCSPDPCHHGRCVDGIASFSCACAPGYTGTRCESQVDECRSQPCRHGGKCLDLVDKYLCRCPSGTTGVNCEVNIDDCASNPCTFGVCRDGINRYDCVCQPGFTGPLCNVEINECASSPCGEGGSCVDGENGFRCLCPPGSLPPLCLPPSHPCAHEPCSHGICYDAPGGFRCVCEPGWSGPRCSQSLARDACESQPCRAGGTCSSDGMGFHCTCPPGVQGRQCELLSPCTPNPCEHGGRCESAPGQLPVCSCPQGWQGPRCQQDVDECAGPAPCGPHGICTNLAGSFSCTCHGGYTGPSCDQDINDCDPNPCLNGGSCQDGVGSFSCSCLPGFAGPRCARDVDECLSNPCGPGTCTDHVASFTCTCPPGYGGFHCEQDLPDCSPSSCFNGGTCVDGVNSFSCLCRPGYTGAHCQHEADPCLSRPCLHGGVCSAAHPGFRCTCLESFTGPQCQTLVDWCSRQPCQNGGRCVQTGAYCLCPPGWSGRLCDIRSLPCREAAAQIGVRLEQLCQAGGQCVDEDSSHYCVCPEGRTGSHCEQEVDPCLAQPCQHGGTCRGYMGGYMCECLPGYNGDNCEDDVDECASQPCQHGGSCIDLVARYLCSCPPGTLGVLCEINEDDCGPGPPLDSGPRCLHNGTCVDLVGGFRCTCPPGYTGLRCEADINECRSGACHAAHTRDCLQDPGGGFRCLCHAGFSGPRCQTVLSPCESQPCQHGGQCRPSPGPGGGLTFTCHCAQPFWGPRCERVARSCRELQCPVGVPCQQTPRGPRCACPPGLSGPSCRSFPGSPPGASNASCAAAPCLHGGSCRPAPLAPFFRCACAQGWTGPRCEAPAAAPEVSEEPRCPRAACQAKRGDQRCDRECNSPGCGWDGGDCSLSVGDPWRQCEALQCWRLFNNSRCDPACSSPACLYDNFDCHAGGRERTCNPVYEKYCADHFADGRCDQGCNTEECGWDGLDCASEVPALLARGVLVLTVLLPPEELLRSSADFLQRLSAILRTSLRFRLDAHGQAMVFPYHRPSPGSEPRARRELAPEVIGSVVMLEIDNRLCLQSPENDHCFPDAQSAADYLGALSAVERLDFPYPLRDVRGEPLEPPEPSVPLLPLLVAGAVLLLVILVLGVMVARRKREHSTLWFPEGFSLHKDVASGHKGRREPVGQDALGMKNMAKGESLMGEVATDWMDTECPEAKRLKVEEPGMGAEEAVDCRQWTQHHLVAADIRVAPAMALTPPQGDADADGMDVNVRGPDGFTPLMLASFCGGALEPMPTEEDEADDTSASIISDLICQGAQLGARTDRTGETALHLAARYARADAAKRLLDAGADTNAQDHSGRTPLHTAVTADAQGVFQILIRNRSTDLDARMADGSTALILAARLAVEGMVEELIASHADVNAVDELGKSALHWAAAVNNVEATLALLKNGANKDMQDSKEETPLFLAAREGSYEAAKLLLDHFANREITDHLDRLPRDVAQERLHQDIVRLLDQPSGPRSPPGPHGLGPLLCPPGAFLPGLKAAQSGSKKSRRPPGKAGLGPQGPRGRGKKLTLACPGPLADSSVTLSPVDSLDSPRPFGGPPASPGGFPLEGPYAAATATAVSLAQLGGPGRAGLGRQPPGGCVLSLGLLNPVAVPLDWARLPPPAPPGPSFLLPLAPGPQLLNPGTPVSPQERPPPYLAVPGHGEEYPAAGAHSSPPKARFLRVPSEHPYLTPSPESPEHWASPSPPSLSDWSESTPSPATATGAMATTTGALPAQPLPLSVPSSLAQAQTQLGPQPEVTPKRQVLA

[10] = small-molecule microarray binders of probe aEGFR, primary screen, biochemical, biotinylated probe, 635/667 nm fluorescence (AID 1097); settings: higher = more signal;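 also: probe is a biotinylated anti-EGFR antibody binding compounds printed on slides; score combines fluorescence near 667 nm and signal to noise of each spot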

SMILES	composite z-score [1]	z-score [2]	z-score [3]	z-score [4]	composite z-score [5]	z-score [6]	composite z-score [7]	composite z-score [8]	composite z-score [9]	composite z-score [10]
C=CC[C@]1(C(=O)N(C)C)N=C(c2ccc(OCCCO)cc2)O[C@H]1c1ccccc1	1.43	-1.76 (inactive)	-3.16 (inactive)	-0.979 (inactive)	3.59	0.896 (inactive)	0.0158	0.364	1.14	-0.0512
CCOc1cc(C(O)C2C=CC3C(=O)NC(=O)C3N2Nc2ccccn2)ccc1O (stereo not given)	-0.0438	0.128 (inactive)	1.33 (inactive)	-0.0339 (inactive)	0.394	-0.977 (inactive)	-0.0708	0.195	0.0082	-0.0947
C=C(COC)C(=O)CC[C@H](OC(=O)c1ccccc1-c1ccccc1C(=O)O)c1ccc(OCCO)cc1	1.55	-1.73 (inactive)	-0.613 (inactive)	-0.509 (inactive)	0.75	0.802 (inactive)	-0.117	1.52	0.615	-0.111
COC(=O)[C@@]1(Cc2ccccc2N=[N+]=[N-])N=C(c2ccc(OCCCO)cc2)O[C@H]1c1ccccc1	1.14	-0.0982 (inactive)	-3 (inactive)	23 (active)	1.21	0.0111 (inactive)	-0.0654	0.314	0.94	-0.115
CC1(C)[C@@H]2CC(C(O)C3C=CC4C(=O)N(c5ccccc5)C(=O)C4N3Nc3ccccc3F)=C[C@@H]1C2 (stereo not given in full)	1.53	-0.601 (inactive)	0.5 (inactive)	-0.382 (inactive)	3.19	-0.117 (inactive)	0.155	0.791	1.06	0.0066
CCCc1cc2c(n1Cc1ccc(OC)cc1)C(C)C1CN(C(=O)c3ccccc3)C(C)(C(=O)OC)C21 (stereo not given)	1.34	0.461 (inactive)	0.815 (inactive)	1.64 (inactive)	3.37	-1.21 (inactive)	0.8	-0.758	1.05	0.389
C=C(COC)/C(=C/C[C@@H](OC(=O)c1ccncc1)c1cccc(OCCO)c1)c1cc(C(=O)OC)ccc1OC	1.56	-25.3 (active)	-20.2 (active)	-4.36 (inactive)	0.512	0.625 (inactive)	-0.205	1.32	0.841	-0.0022
CO[C@H]1O[C@H](CO)[C@@H](OC(=O)Nc2ccc(C(F)(F)F)cc2)[C@H](OC(=O)Nc2ccccc2)[C@H]1OC(=O)Nc1ccccc1	1.53	0.719 (inactive)	-0.304 (inactive)	5.51 (inactive)	3.14	-0.994 (inactive)	0.158	0.896	1.04	0.172
NCCCCCCNC(=O)[C@H]1C[C@H]2C(=O)N3CCC[C@H]3C(=O)N2[C@H]1c1ccc(O)cc1	1.29	-0.777 (inactive)	-1.25 (inactive)	-0.28 (inactive)	0.991	0.181 (inactive)	-0.179	1.41	0.419	0.0053
[N-]=[N+]=NCc1ccccc1[C@H]1OC(c2ccc(OCCCO)cc2)=N[C@@]1(Cc1ccccc1)C(N)=O	1.56	-0.116 (inactive)	-1.07 (inactive)	-0.443 (inactive)	3.37	0.369 (inactive)	0.408	0.429	1.13	0.29
COC(=O)[C@@]1(Cc2ccccc2)[C@H]2c3cc(C(=O)N4CCCC4)n(Cc4ccccc4)c3C[C@H]2CN1C(=O)c1ccccc1	-0.089	-0.0324 (inactive)	0.58 (inactive)	1.55 (inactive)	3.41	-0.745 (inactive)	0.432	0.0362	1.05	0.416
COCCOC(=O)N1C(=O)[C@@]2(c3cc(C#Cc4ccc(OC)cc4)ccc31)[C@H](C(=O)N1CCc3cc(OC)c(OC)cc3C1)[C@H]1C(=O)O[C@H](c3ccccc3)[C@H](c3ccccc3)N1[C@@H]2c1ccc(OCCO)cc1	1.33	2.2 (inactive)	1.36 (inactive)	5.75 (inactive)	1.32	0.816 (inactive)	-0.104	1.22	1.15	0.0343
[N-]=[N+]=NCc1ccccc1C[C@]1(C(=O)NCCN2CCOCC2)COC(c2ccc(OCCCO)cc2)=N1	1.55	-1.52 (inactive)	-2.24 (inactive)	-1.66 (inactive)	3.08	1.46 (inactive)	0.0004	0.516	0.486	-0.0351
CN1C(=O)C2C=CC(C(O)COCc3ccccc3)N(Nc3ccccc3)C2C1=O (stereo not given)	0.691	0.12 (inactive)	1.15 (inactive)	-0.116 (inactive)	3.54	-0.309 (inactive)	0.147	0.28	0.896	-0.0232
COc1ccc([Si](C)(C)[C@@H]2[C@@H](CCO)O[C@]3(C(=O)N(Cc4cccc(N5C(=O)COc6ccccc65)c4)c4ccccc43)[C@H]2C)cc1	0.896	3.01 (inactive)	1.09 (inactive)	36.8 (active)	1.61	0.685 (inactive)	-0.124	-0.142	0.528	-0.0864
C=CC[C@]1(C(=O)NCC(O)CO)N=C(c2ccc(OCCCO)cc2)O[C@H]1c1ccccc1N=[N+]=[N-] (stereo not given in full)	1.03	-0.285 (inactive)	-0.529 (inactive)	-0.325 (inactive)	3.31	0.346 (inactive)	0.406	-0.0496	-0.0588	-0.142
CC(C)c1ccc(NN2C(C(O)c3cccs3)C=CC3C(=O)N(c4ccccc4)C(=O)C32)cc1 (stereo not given)	1.54	0.354 (inactive)	0.758 (inactive)	0.331 (inactive)	3.36	-1.14 (inactive)	0.453	-0.0307	1.06	0.08
CN(C)C(=O)[C@@]1(Cc2ccccc2N=[N+]=[N-])N=C(c2ccc(OCCCO)cc2)O[C@H]1c1ccccc1N=[N+]=[N-]	1.56	0.506 (inactive)	-2.68 (inactive)	3.01 (inactive)	2.87	0.239 (inactive)	0.505	0.126	1.06	0.387
COCCOC(=O)N1C(=O)[C@@]2(c3ccccc31)[C@H](c1ccccc1OCCO)N1[C@H](c3ccccc3)[C@H](c3ccccc3)OC(=O)[C@H]1[C@@H]2C(=O)N1CCc2cc(OC)c(OC)cc2C1	1.52	2.11 (inactive)	1.99 (inactive)	6.86 (inactive)	2.01	0.344 (inactive)	0.0706	1.34	1.04	0.0556
C[C@@H]1ON(c2ccccc2)[C@H](c2ccccc2)[C@H]1C(=O)N1C(=O)OC[C@H]1Cc1ccccc1	1.3	0.713 (inactive)	-0.451 (inactive)	0.125 (inactive)	0.786	0.547 (inactive)	-0.166	0.405	0.826	-0.0549
COCCCNC(=O)[C@]1(CCS(=O)(=O)c2ccccc2)N=C(c2ccc(OCCCO)cc2)O[C@@H]1c1ccccc1	1.54	-0.575 (inactive)	0.127 (inactive)	0.0389 (inactive)	3.74	0.697 (inactive)	0.255	0.712	1.11	0.141
